The full data set covers some 7,900 targets. This sample favours those with a hit. About 0.6% of all pairs of compound and target were hits. Values without a mark were called inactive.
What was measured:
Assay in all cases: log2 fold change, soluble protein after heating vs DMSO (PISA); higher = thermal stabilisation; K562 cells, 10 uM, 30 min; active = over 0.2 and 3.5 SD of the protein, either way, in both replicates (recomputed)
[1] = compound: COC1=CC=C(C=C1)CN2C=CC3=C2C=C(C=C3)C(=O)NO
Method in brief: (§1)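 K562 cells at 2×10^6 cells/mL were exposed to 10 μM compound for 30 min, then aliquots were heated for 3 min across 48°C-58°C, pooled, and extracted in PBS containing 0.5% NP-40 at 4°C. The supernatant after 21,000xg for 90 min was taken as soluble protein and measured by TMTpro 16plex LC-MS/MS with channel sums equalised. Thermal stability is reported relative to control samples, with values from duplicates. Fold changes are given on a log2 scale.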

filanesib = compound: CON(C)C(=O)N1N=C(c2cc(F)ccc2F)S[C@@]1(CCCN)c1ccccc1 [filanesib]
Method in brief: as §1

zotarolimus = compound: CO[C@H]1C[C@@H]2CC[C@@H](C)[C@@](O)(O2)C(=O)C(=O)N2CCCC[C@H]2C(=O)O[C@H]([C@H](C)C[C@@H]2CC[C@H](n3cnnn3)[C@H](OC)C2)CC(=O)[C@H](C)/C=C(\C)[C@@H](O)[C@@H](OC)C(=O)[C@H](C)C[C@H](C)/C=C/C=C/C=C/1C [zotarolimus]
Method in brief: as §1

idasanutlin = compound: COc1cc(C(=O)O)ccc1NC(=O)[C@@H]1N[C@@H](CC(C)(C)C)[C@](C#N)(c2ccc(Cl)cc2F)[C@H]1c1cccc(Cl)c1F [idasanutlin]
Method in brief: as §1

alisertib = compound: COc1cc(Nc2ncc3c(n2)-c2ccc(Cl)cc2C(c2c(F)cccc2OC)=NC3)ccc1C(=O)O [alisertib]
Method in brief: as §1

[2] = compound: COc1cc2nc(-c3cc(F)ccc3O)nc(N[C@@H]3CNC[C@H]3C(C)(C)O)c2cc1OC
Method in brief: as §1

gefitinib = compound: COc1cc2ncnc(Nc3ccc(F)c(Cl)c3)c2cc1OCCCN1CCOCC1 [gefitinib]
Method in brief: as §1

[3] = compound: COc1cccc2cc(-c3nc([C@H]4CC[C@H](C(=O)O)CC4)n4ncnc(N)c34)[nH]c12
Method in brief: as §1

lapatinib = compound: CS(=O)(=O)CCNCc1ccc(-c2ccc3ncnc(Nc4ccc(OCc5cccc(F)c5)c(Cl)c4)c3c2)o1 [lapatinib]
Method in brief: as §1

pictilisib = compound: CS(=O)(=O)N1CCN(Cc2cc3nc(-c4cccc5[nH]ncc45)nc(N4CCOCC4)c3s2)CC1 [pictilisib]
Method in brief: as §1

[4] = compound: CS(=O)(=O)c1ccc(-c2cnc(N)c(C(=O)Nc3ccccc3)n2)cc1
Method in brief: as §1

crizotinib = compound: C[C@@H](Oc1cc(-c2cnn(C3CCNCC3)c2)cnc1N)c1c(Cl)ccc(F)c1Cl [crizotinib]
Method in brief: as §1

[5] = compound: C[C@@H]1COCCN1C2=NC(=NC(=C2)C3(CC3)S(=O)(=O)C)C4=C5C=CNC5=CC=C4
Method in brief: as §1

[6] = compound: C[C@H](C1=CC=C(C=C1)C(=O)NC2=C3C=CNC3=NC=C2)N
Method in brief: as §1

duvelisib = compound: C[C@H](Nc1ncnc2nc[nH]c12)c1cc2cccc(Cl)c2c(=O)n1-c1ccccc1 [duvelisib]
Method in brief: as §1

gandotinib = compound: Cc1cc(Nc2cc(CN3CCOCC3)c3nc(C)c(Cc4ccc(Cl)cc4F)n3n2)n[nH]1 [gandotinib]
Method in brief: as §1

tozasertib = compound: Cc1cc(Nc2cc(N3CCN(C)CC3)nc(Sc3ccc(NC(=O)C4CC4)cc3)n2)n[nH]1 [tozasertib]
Method in brief: as §1

[7] = compound: Cc1cc(SCc2sc(-c3ccc(C(F)(F)F)cc3)nc2C)ccc1OCC(=O)O
Method in brief: as §1

doramapimod = compound: Cc1ccc(-n2nc(C(C)(C)C)cc2NC(=O)Nc2ccc(OCCN3CCOCC3)c3ccccc23)cc1 [doramapimod]
Method in brief: as §1

ispinesib = compound: Cc1ccc(C(=O)N(CCCN)[C@@H](c2nc3cc(Cl)ccc3c(=O)n2Cc2ccccc2)C(C)C)cc1 [ispinesib]
Method in brief: as §1

UniProt P10620, sequence (P10620 whole entry, looked up): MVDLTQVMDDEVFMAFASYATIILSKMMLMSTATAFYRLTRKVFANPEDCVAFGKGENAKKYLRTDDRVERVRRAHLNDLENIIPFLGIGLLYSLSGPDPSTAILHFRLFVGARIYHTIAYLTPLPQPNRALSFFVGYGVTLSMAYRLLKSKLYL
UniProt Q9H0C8, sequence (Q9H0C8 whole entry, looked up): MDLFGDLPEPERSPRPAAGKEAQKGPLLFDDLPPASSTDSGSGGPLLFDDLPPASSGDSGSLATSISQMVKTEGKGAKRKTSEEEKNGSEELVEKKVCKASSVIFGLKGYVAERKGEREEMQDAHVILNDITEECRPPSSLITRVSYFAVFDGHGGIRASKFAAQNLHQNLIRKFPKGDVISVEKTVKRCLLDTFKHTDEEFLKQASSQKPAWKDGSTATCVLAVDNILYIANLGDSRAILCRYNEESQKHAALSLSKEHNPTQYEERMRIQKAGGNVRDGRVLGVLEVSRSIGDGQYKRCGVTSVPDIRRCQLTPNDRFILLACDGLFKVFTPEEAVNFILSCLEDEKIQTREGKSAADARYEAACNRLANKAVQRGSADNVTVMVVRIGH
UniProt Q16539, sequence (Q16539 whole entry, looked up): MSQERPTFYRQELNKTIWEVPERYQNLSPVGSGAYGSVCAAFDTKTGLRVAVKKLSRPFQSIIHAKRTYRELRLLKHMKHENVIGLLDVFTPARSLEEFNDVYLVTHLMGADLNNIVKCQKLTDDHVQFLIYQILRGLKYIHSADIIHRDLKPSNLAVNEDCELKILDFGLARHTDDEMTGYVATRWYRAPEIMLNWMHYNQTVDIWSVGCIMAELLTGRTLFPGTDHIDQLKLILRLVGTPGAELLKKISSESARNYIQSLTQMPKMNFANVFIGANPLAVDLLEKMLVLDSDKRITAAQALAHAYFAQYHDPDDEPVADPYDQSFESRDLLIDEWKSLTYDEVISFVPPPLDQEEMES
UniProt Q9HCC0, sequence (Q9HCC0 whole entry, looked up): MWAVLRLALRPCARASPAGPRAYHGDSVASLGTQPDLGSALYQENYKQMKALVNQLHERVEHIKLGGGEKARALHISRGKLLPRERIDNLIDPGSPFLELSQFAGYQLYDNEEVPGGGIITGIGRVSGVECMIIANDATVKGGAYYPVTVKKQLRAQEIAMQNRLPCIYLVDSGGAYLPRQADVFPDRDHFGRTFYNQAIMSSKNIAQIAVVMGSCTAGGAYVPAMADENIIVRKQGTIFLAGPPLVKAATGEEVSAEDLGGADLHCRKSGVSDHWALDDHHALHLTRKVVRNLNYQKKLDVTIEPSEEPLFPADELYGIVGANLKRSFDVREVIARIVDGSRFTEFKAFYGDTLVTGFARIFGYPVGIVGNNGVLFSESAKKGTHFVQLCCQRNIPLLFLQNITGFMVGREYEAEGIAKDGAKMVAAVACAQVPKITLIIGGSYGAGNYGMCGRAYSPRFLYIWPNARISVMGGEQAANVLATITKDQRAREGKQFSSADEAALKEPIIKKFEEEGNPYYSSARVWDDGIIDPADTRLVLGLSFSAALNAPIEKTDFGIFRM
UniProt Q13422, sequence (Q13422 whole entry, looked up): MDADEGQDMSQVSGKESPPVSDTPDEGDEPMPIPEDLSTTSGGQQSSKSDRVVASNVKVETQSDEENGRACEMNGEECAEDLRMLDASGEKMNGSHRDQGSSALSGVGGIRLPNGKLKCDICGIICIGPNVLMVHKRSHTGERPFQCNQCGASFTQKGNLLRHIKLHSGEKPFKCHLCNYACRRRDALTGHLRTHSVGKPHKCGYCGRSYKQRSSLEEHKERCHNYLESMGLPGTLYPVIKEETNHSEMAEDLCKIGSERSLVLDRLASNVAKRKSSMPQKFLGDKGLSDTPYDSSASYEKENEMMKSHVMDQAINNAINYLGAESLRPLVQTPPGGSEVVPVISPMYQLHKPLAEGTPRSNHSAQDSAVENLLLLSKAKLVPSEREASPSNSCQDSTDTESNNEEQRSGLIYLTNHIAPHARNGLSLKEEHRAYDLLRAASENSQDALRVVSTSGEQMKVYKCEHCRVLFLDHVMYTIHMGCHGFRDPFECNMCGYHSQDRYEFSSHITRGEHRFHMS
UniProt Q9NVH2, sequence (Q9NVH2 whole entry, looked up): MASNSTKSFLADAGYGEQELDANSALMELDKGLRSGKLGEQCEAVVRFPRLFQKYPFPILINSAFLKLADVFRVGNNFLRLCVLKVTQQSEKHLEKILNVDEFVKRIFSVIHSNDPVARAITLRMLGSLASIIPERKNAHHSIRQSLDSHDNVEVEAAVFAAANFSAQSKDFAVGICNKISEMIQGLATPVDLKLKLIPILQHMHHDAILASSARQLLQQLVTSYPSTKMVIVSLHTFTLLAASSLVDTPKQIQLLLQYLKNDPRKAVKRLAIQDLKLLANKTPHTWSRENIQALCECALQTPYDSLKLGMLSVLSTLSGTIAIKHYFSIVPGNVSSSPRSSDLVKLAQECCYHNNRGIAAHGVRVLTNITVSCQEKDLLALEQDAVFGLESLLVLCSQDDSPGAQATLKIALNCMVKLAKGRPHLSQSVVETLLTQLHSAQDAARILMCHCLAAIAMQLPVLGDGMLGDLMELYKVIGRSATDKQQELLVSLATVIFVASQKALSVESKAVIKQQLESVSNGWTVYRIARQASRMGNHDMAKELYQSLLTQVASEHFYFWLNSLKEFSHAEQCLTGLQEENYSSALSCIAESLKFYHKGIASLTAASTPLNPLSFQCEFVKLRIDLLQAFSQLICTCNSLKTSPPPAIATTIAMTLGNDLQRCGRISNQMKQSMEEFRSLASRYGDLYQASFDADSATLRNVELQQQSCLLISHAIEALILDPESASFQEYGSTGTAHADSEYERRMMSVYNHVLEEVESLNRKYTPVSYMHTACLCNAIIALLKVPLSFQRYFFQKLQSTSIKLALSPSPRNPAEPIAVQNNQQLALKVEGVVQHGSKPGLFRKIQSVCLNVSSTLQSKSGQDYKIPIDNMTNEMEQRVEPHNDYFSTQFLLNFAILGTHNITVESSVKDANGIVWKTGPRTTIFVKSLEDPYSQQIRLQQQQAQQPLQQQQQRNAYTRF
UniProt O14733, sequence (O14733 whole entry, looked up): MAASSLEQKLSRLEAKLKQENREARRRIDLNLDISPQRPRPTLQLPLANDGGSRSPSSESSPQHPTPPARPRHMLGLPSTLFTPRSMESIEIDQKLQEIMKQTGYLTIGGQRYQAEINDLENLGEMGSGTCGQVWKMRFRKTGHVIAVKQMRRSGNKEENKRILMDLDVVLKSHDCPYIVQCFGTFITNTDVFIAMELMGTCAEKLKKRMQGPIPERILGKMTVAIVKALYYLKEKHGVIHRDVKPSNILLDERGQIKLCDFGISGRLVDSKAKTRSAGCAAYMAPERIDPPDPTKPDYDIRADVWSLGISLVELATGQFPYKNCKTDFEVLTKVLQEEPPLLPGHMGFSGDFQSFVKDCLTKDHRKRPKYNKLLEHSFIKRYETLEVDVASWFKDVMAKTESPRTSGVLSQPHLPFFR
UniProt Q9H3F6, sequence (Q9H3F6 whole entry, looked up): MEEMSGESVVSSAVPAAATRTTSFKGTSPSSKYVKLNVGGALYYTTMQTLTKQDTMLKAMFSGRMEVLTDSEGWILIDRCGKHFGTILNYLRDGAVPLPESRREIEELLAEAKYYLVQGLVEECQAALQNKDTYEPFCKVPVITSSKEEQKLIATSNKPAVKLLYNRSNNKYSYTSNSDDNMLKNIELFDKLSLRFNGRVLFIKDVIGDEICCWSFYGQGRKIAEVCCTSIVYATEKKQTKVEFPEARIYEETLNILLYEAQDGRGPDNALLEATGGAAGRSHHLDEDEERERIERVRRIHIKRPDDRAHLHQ
UniProt Q9UIQ6, sequence (Q9UIQ6 whole entry, looked up): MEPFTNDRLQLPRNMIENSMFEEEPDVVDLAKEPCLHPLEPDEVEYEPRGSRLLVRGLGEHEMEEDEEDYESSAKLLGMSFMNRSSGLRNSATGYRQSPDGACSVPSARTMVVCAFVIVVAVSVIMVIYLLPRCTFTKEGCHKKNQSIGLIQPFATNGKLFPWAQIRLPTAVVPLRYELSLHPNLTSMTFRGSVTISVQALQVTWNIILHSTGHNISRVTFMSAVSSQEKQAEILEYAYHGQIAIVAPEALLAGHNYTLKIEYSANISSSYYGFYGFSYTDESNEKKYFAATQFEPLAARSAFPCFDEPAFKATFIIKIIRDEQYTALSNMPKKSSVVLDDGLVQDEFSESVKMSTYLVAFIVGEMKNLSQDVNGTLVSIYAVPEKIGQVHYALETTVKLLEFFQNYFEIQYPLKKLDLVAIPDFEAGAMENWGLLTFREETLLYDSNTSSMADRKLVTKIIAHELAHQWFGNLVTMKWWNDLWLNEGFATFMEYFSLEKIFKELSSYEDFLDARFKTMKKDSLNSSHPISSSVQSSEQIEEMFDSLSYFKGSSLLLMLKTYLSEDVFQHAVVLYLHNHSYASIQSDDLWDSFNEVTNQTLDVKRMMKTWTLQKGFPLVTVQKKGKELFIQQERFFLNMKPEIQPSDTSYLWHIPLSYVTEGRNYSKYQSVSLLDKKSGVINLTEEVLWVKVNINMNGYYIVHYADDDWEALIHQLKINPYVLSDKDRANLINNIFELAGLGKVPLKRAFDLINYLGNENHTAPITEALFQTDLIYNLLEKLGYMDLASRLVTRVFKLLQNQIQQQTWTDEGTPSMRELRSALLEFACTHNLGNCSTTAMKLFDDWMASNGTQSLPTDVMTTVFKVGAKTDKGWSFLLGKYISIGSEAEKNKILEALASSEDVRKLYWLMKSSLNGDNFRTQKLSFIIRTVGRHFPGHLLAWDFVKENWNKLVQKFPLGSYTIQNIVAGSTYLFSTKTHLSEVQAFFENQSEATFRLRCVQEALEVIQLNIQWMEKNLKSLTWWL

Row | Target | log2 fold change [1] | log2 fold change (filanesib) | log2 fold change (zotarolimus) | log2 fold change (idasanutlin) | log2 fold change (alisertib) | log2 fold change [2] | log2 fold change (gefitinib) | log2 fold change [3] | log2 fold change (lapatinib) | log2 fold change (pictilisib) | log2 fold change [4] | log2 fold change (crizotinib) | log2 fold change [5] | log2 fold change [6] | log2 fold change (duvelisib) | log2 fold change (gandotinib) | log2 fold change (tozasertib) | log2 fold change [7] | log2 fold change (doramapimod) | log2 fold change (ispinesib)
1 | MCCC2 (UniProt Q9HCC0) | 0.137 | -0.07 | 0 | -0.033 | -0.057 | -0.022 | 0.006 | 0.083 | 0.001 | -0.031 | -0.004 | 0.028 | 0.027 | -0.053 | 0.054 | 0.051 | -0.011 | -0.022 | 0 | 0.047
2 | MFN2 (UniProt O95140) | 0.04 | -0.112 | 0.016 | 0 | -0.043 | -0.438 (active) | 0.01 | -0.006 | 0.027 | -0.058 | 0.028 | -0.109 | 0 | 0.022 | -0.048 | 0.028 | -0.013 | 0.041 | 0.039 | -0.208
3 | IKZF1 (UniProt Q13422) | -0.045 | -0.136 | 0.004 | 0.037 | -0.019 | 0.01 | 0.128 | 0.039 | -0.041 | 0.026 | -0.065 | -0.048 | 0.008 | -0.069 | 0.111 | -0.038 | -0.078 | 0.039 | -0.016 | -0.186
4 | MAP2K7 isoform 4 (UniProt O14733) | -0.018 | -0.029 | -0.042 | -0.003 | -0.029 | 0.019 | -0.027 | 0.048 | -0.016 | 0.137 | 0.017 | -0.112 | 0.003 | -0.003 | 0.018 | -0.055 | -0.057 | -0.038 | 0 | -0.051
5 | METAP1D (UniProt Q6UB28) | 0.342 (active) | -0.097 | 0.054 | 0.079 | -0.085 | 0.021 | -0.029 | -0.035 | -0.062 |  | -0.009 | -0.041 | 0.147 | -0.037 | 0.03 |  | -0.055 | 0.01 | -0.091 | -0.032
6 | METTL18 (UniProt O95568) | -0.364 (active) | 0.009 | 0.033 | -0.022 | 0.006 | 0.075 | -0.033 | 0.057 | 0.069 | 0.026 | 0.003 | -0.043 | 0.053 | -0.012 | 0.004 | -0.045 | -0.115 | 0.012 | -0.001 | 0.004
7 | LBR (UniProt Q14739) | -0.075 | -0.065 | -0.008 | -0.196 | -0.019 | 0.079 | 0.034 | 0 | -0.081 | -0.191 | 0.025 | 0.152 | 0.016 | -0.031 | -0.014 | -0.359 (active) | -0.026 | 0.017 | -0.02 | -0.08
8 | MAPK14 isoform 2 (UniProt Q16539) | 0 | 0.016 | -0.033 | -0.018 | -0.058 | -0.005 | 0.811 | 0.319 | -0.034 | -0.114 | 0.087 | -0.062 | -0.018 | -0.013 | -0.072 | -0.022 | 0.031 | 0.017 |  | -0.038
9 | KCTD10 (UniProt Q9H3F6) | 0.086 | 0.177 | -0.095 | -0.049 | -0.06 | 0.079 | -0.03 | -0.105 | 0.001 | -0.039 | -0.035 | 0.097 | -0.027 | -0.13 | 0.05 | 0.042 | 0.035 | -0.01 | -0.042 | 0.108
10 | MGST1 (UniProt P10620) | 0.039 | -0.019 | 0.006 | -0.06 | 0.013 | 0.152 | -0.036 | -0.043 | -0.009 | 0.112 | -0.006 | 0.152 | -0.01 | -0.257 (active) | -0.042 | 0.044 | -0.111 | -0.123 | -0.053 | -0.027
11 | INTS7 (UniProt Q9NVH2) | 0.05 | -0.022 | -0.007 | -0.052 | -0.029 | 0.05 | -0.052 | -0.012 | -0.015 | 0.148 | 0.009 | -0.133 | -0.053 | -0.054 | 0 | 0.211 | 0.008 | 0.014 | -0.091 | -0.036
12 | MAGEA9 (UniProt P43362) | -0.246 | 0.003 | 0.015 | 0.087 | 0.057 | 0.024 | 0.034 | 0.033 | -0.018 | -0.018 | 0.005 | 0.008 | 0.082 | -0.028 | 0.12 | -0.095 | 0.168 | -0.029 | 0 | -0.001
13 | ILKAP (UniProt Q9H0C8) | 0 | -0.016 | 0.03 | -0.06 | -0.13 | 0.113 | 0.032 | -0.056 | -0.029 | -0.035 | 0.008 | 0.064 | 0.174 | -0.054 | 0.041 | -0.061 | 0 | 0.085 | -0.055 | 0.05
14 | MFGE8 (UniProt Q08431) | -0.129 | 0.129 | -0.03 | 0.05 | -0.147 | 0.019 | 0.069 | -0.124 | 0.079 | 0.122 | 0.063 | 0.04 | -0.129 | 0.087 | -0.052 | -0.015 | 0.085 | 0.057 | 0.046 | -0.122
15 | LNPEP (UniProt Q9UIQ6) | 0.001 | -0.014 | -0.03 | -0.014 | -0.01 | 0.016 | 0.01 | 0.058 | 0.003 | 0.04 | 0.028 | 0.015 | 0.023 | -0.053 | 0.053 | 0.028 | -0.023 | -0.008 | -0.013 | -0.039
16 | KDM1A isoform 2 (UniProt O60341) | 0.019 | 0.004 | -0.009 | -0.03 | -0.055 | 0.07 | 0.022 | -0.036 | 0.068 | -0.008 | -0.047 | -0.036 | 0.018 | -0.011 | 0.025 | 0.014 | 0.049 | 0.061 | -0.028 | -0.057

— the supplement of paper PMC10849652
